Sampled rows, rich in hits. Any-hit rate of the full collection: about 9.3%.
NPC1 promoter act: qHTS Assay for NPC1 Promoter Activators. Huh7 NPC1 promoter luciferase reporter, 24 h. actives 2.4% (n = 320,000). Potency, µM (series often up to 9.22 µM), usual class: activators. AID 485313, 2010; further: nearly all actives have a fitted effect of over 60% in size
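Quantitative HTS used a cell-based reporter: Huh7 cells stably bearing the NPC1 promoter upstream of luciferase were treated with compounds for 24 h, and promoter activation was read as luminescence.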
Rab9 prom act: qHTS Assay for Rab9 Promoter Activators | AID 485297, 2010 | actives 2.8% (n = 320,000) | Potency, µM (doses to about 9.22 µM), most hits filed as activators | Huh7 Rab9 promoter-luciferase reporter, luminescence, 24 h; further: nearly all actives have a fitted effect of over 60% in size
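Stable Rab9-luc Huh7, 1500 cells/well, 2 h settle; cmpd in DMSO, 24 h, 37 °C/5% CO2; luciferase reagent 10 min RT; luminescence.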
SMN2 splice up: qHTS Assay for Enhancers of SMN2 Splice Variant Expression; Potency, µM (doses to about 46.1 µM), usual class: activators; HEK293 SMN2-luciferase splicing reporter, luminescence, 30-36 h; actives 2.8% (n = 210,000); AID 1458, 2008; further: nearly all actives have a fitted effect of over 55% in size
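HEK293 cells carry an SMN2 […]–luciferase reporter in which exon 7 inclusion puts luciferase in frame. Cells were plated 10-12 h before compound addition, then incubated 30-36 h at 37C. ONE-Glo luminescence was read; sodium butyrate at 4.5 mM final served as control.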
FLuc counter: qHTS profiling assay for firefly luciferase inhibitor/activator using purifed enzyme and Km concentrations of substrates (counterscreen for miR-21 project). AID 588342, 2011. Potency, µM (doses to about 57.5 µM), actives largely listed as inhibitors. actives 6.9% (n = 360,000). Luciferin 4-monooxygenase (Photinus pyralis), P08659. purified FLuc, Km substrates, luminescence inhibition; further: nearly all actives have a fitted effect of over 55% in size
Target sequence (P08659 whole entry, looked up): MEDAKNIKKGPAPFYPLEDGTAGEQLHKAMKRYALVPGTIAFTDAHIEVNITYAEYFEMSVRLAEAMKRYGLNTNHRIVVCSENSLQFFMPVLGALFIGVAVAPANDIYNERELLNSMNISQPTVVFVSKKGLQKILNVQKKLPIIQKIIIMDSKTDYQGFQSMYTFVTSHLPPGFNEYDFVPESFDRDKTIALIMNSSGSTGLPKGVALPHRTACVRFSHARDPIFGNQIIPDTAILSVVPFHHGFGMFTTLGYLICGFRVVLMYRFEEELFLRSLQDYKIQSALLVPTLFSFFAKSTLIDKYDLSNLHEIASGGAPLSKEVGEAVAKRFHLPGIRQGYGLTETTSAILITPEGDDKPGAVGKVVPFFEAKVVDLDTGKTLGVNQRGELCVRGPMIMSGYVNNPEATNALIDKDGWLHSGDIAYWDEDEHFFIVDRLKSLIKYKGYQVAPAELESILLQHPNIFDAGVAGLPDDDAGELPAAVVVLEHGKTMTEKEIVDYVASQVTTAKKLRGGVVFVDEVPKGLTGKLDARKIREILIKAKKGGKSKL
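Biochemical qHTS of compounds, final roughly 60 µM downward over six points, against 10 nM purified firefly luciferase using Km concentrations of substrates (10 uM D-luciferin, 10 uM ATP) in Tris acetate pH 7.5 buffer; luminescence output.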
ELG1 repair inh: qHTS screen for small molecules that inhibit ELG1-dependent DNA repair in human embryonic kidney (HEK293T) cells expressing luciferase-tagged ELG1; HEK293T ELG1-luciferase reporter, luminescence, 16 h; DNA damage induced by 5-fluorouridine; Potency, µM (titrated, usually from 46.1 µM), actives largely listed as inhibitors; actives 2.3% (n = 330,000); AID 504467, 2011; further: nearly all actives have a fitted effect of over 55% in size
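Step one: seed 2,000 cells per well. Step two: pin-transfer compound or DMSO alongside 5-fluorouridine. Step three: incubate 16 hr, 37 °C, 5% CO2. Step four: add ONE-Glo, wait 30 min, read luminescence.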
ELG1 genotox: qHTS screen for small molecules that induce genotoxicity in human embryonic kidney (HEK293T) cells expressing luciferase-tagged ELG1; HEK293T ELG1-luciferase reporter, luminescence, 16 h; actives 1.3% (n = 330,000); Potency, µM (highest dose often 46 µM), most hits filed as activators; AID 504466, 2011; further: nearly all actives have a fitted effect of over 60% in size
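Reporter readout depends on ELG1 protein level, which increases with genetic stress. After 16 hr compound exposure at 37 °C, luciferase activity was quantified using ONE-Glo.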
Each line names hits and unclear results; the compound was inactive in the other large screens. The call rests on the fitted dose curve; in most records, active means well fitted curve in the direction sought with a large enough effect; inconclusive means small, poorly fitted or top-dose-only effect, or another doubt; inactive means no such curve, though single readings can be large; an effect the other way counts as inactive or inconclusive.

COc1ccc(CNC(=O)C2CCCN(C(=O)Nc3ccccc3OC)C2)cc1 (stereo not given)	none (no result: SMN2 splice up)
Cc1cc(C(=O)COC(=O)c2n[nH]c3ccccc23)c(C)n1C	NPC1 promoter act 2.8µM, Rab9 prom act 0.5µM, SMN2 splice up 2.8µM, FLuc counter 1.3µM, ELG1 repair inh inconclusive, ELG1 genotox 1.2µM
CCOC(=O)c1c(C)oc2ncnc(Nc3ccc(CC)cc3)c12	none (no result: NPC1 promoter act, Rab9 prom act, ELG1 repair inh, ELG1 genotox)
CC1CN(C(=O)CCn2c(=O)oc3ccccc32)CC(C)O1 (stereo not given)	none
Cc1ccccc1NC(=O)c1ccc(NC(=O)N2CCSc3ncccc32)cc1	none (no result: NPC1 promoter act, Rab9 prom act, SMN2 splice up, ELG1 repair inh, ELG1 genotox)
O=[N+]([O-])c1cccc(/C=N/Nc2cc(N3CCOCC3)ncn2)c1	FLuc counter inconclusive (no result: SMN2 splice up)
O=S(=O)(Nc1cccc(-c2ccc3nncn3n2)c1)c1cccs1	SMN2 splice up inconclusive, ELG1 repair inh inconclusive, ELG1 genotox inconclusive
COc1ccc(CC2(CO)CCN(S(=O)(=O)c3sccc3C)CC2)cc1	ELG1 repair inh 18µM (no result: SMN2 splice up)
CCOc1ccc2nc(NC(=O)c3cnccn3)sc2c1	NPC1 promoter act 0.794µM, Rab9 prom act 0.251µM, FLuc counter 1.51µM, ELG1 repair inh inconclusive, ELG1 genotox inconclusive (no result: SMN2 splice up)
COc1ccc(/C=C/c2nc(-c3ccccc3O)n[nH]2)cc1	NPC1 promoter act 3.5µM, Rab9 prom act 3.5µM, SMN2 splice up 4µM, FLuc counter 3.8µM, ELG1 repair inh inconclusive, ELG1 genotox inconclusive
CCOC(=O)CSc1nnc(NC(=O)c2cccc([N+](=O)[O-])c2)s1	FLuc counter 11µM
Cn1c(CN2CCCCC2)nc2cc(NC(=O)c3cccs3)ccc21	FLuc counter inconclusive
COc1ccccc1C(=O)Nc1ccc2c(c1)nc1n2CCN(Cc2ccccc2)C1	FLuc counter inconclusive, ELG1 repair inh inconclusive
Fc1cccc(/C=N/Nc2ccccn2)c1	NPC1 promoter act 3.2µM, Rab9 prom act 3.2µM, SMN2 splice up inconclusive, FLuc counter 12µM, ELG1 repair inh inconclusive, ELG1 genotox inconclusive
O=C(NCCc1ccccc1)c1n[nH]c2ccccc12	NPC1 promoter act 2.5µM, Rab9 prom act 3.5µM, SMN2 splice up 11µM, FLuc counter 11µM, ELG1 repair inh inconclusive, ELG1 genotox inconclusive
CC(C)NC(=O)NC(=O)COc1ccc(Br)cc1Br	NPC1 promoter act 1µM, Rab9 prom act 2µM, SMN2 splice up 2.5µM, FLuc counter 1.2µM, ELG1 repair inh inconclusive, ELG1 genotox 3.3µM
COc1ccc(/C=C/c2nc(-c3ccccc3O)n(-c3ccccc3)n2)cc1	FLuc counter inconclusive
C=CCN=c1scc(-c2ccccc2)n1/N=C/c1ccccn1	NPC1 promoter act 2µM, Rab9 prom act 1.26µM, SMN2 splice up 4.47µM, FLuc counter 2.39µM, ELG1 repair inh inconclusive, ELG1 genotox inconclusive
NS(=O)(=O)c1ccc(N2C(=O)C3CC=CCC3C2=O)cc1 (stereo not given)	none
O=C(NC1CCCCC1)c1ccc(-c2cccc([N+](=O)[O-])c2)o1	NPC1 promoter act 0.32µM, Rab9 prom act 0.4µM, FLuc counter 2.7µM, ELG1 repair inh inconclusive, ELG1 genotox 2.1µM (no result: SMN2 splice up)
c1ccc2c(c1)OCCc1c-2[nH]c2ccccc12	FLuc counter inconclusive (no result: SMN2 splice up)
COc1ccc(-c2nc(-c3ccc(O)cc3O)cs2)cc1OC	Rab9 prom act inconclusive, SMN2 splice up inconclusive, FLuc counter 11µM, ELG1 genotox inconclusive
COCCNC(=O)c1cc(-c2cccc(OC)c2)on1	NPC1 promoter act 3.5µM, Rab9 prom act 3.2µM, SMN2 splice up 11µM, FLuc counter 12µM, ELG1 repair inh inconclusive, ELG1 genotox inconclusive
N#C/C(C(=O)N1CCOCC1)=C1\Nc2ccccc2S1	SMN2 splice up inconclusive, FLuc counter 17µM, ELG1 repair inh inconclusive, ELG1 genotox inconclusive
CC(=O)c1cccc(NC(=O)NNC(=O)c2ccc3ccccc3c2)c1	none (no result: SMN2 splice up)
Cc1noc(C)c1CNCc1ccccc1	ELG1 repair inh inconclusive (no result: SMN2 splice up)
Cc1ccc(S(=O)(=O)N(C)C)cc1NC(=O)COC(=O)CCC1CCCC1	none (no result: SMN2 splice up)
CCOC(=O)c1[nH]c2ccccc2c1NC(=O)CN1CCCCC1	none

High-throughput results deposited in PubChem by National Center for Advancing Translational Sciences (NCATS).
